# Data taken from PubChem BioAssay (EPA / NIEHS).
# Where “and” joins values, the source holds several entries; their conditions need not be identical. Equal entries are not always repeated. Inconclusive results are not listed. Calls of active or inactive are those of the source. How the source made its calls: active means hit-call score of the fitted dose curve at least 0.9, where 1 is the maximum; inconclusive means response in the unintended direction; inactive means score below 0.9.
# Legend:
# [1] = target: rat Gamma-Aminobutyric Acid Type A Receptor, Non-Selective (GABAR-NonSelective), Gabra1 (gene 29705) (UniProt P62813); assay: NVS_LGIC_rGABAR_NonSelective: NovaScreen (NVS) Ligand-Gated Ion Channel Assay for rat Gamma-Aminobutyric Acid Type A Receptor, Non-Selective (GABAR-NonSelective) (AID 2283326)
# In short: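 Compounds were first screened in duplicate at 25 uM, with actives run as singleton concentration series (max 50 uM). Binding of a radioligand to rat whole-brain GABA-A preparation was measured by filtration and scintillation counting after 1 h, DMSO baseline.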
# [2] = target: human Peripheral-type Benzodiazepine Receptor (PBR), TSPO (gene 706) (UniProt P30536); assay: NVS_MP_hPBR: NovaScreen (NVS) Membrane Protein Assay for human Peripheral-type Benzodiazepine Receptor (PBR) (AID 2283331);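 further: hits reduce radioligand binding relative to DMSO baseline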
# In short: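 Using human colon-derived membranes, this one-endpoint binding test reads radioligand loss by scintillation after 1 h. Screening started at 25 uM in duplicate, with positive and negative controls on every plate, and actives moved to dose series.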
# [3] = target: Sodium channel protein type 1 subunit alpha (Rattus norvegicus) (UniProt P04774); assay: NVS_IC_rNaCh_site2: NovaScreen (NVS) Ion Channel Assay for rat Sodium Channel, Site 2 (NaCh) (AID 2283322);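 further: hit means loss of radioligand binding signal relative to DMSO so AC50 marks displacement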
# Experimental: (§1) NVS_IC_rNaCh_site2 is a biochemical, single-readout assay that uses extracted gene-proteins from Rat forebrain membranes in a tissue-based cell-free assay. Measurements were taken 1 hour after chemical dosing in a 48-well plate.NVS_IC_rNaCh_site2 is one of one assay component(s) measured or calculated from the NVS_IC_rNaCh_site2 assay. It is designed to make measurements of radioligand binding, a form of binding reporter, as detected with scintillation counting signals by Filter-based radiodetection technology.Data from the assay component NVS_IC_rNaCh_site2 was analyzed into 1 assay endpoint. This assay endpoint, NVS_IC_rNaCh_site2, was analyzed in the positive analysis fitting direction relative to DMSO as the negative control and baseline of activity. Using a type of binding reporter, loss-of-signal activity can be used to understand changes in the binding as they relate to the gene Scn1a. Furthermore, this assay endpoint can be referred to as a primary readout, because the performed assay has only produced 1 assay endpoint. To generalize the intended target to other relatable targets, this assay endpoint is annotated to the ion channel intended target family, where the subfamily is sodium channel.
# Binding assays used specific radioligands (tritiated, iodinated) with non-radioactive competitive displacement ligands in agonist or antagonist protocols (as indicated) and various reference compounds and inhibitors to titrate specific binding to receptors and transporters. Most enzyme assays (CYPs, kinases, phosphatases, proteases, HDACs) used recombinant protein and specific substrates (fluorescence mostly, some colorimetric and radioactive) and inhibitors, followed by a biochemical separation of substrate and product. All assays for the biochemical HTS were initially run in duplicate at a single concentration (10 uM for CYP450 assays and 25 uM for all others). […] Each assay was run with positive and negative controls, and concurrent controls on every plate. The follow-up (secondary) screen tested active chemical-pairs in concentration series, as well as a few additional assays not tested in the primary screen, some selected negative inactives, and several cases re-run in the concentration series for confirmatory purposes.
# [4] = target: rat Thyrotropin Releasing Hormone Receptor (TRH), Trhr (gene 25570) (UniProt Q01717); assay: NVS_GPCR_rTRH: NovaScreen (NVS) G Protein-Coupled Receptor Assay for rat Thyrotropin Releasing Hormone Receptor (TRH) (AID 2283329);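 further: hit means lower bound tracer signal versus DMSO baseline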
# In short: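 Test compounds are screened at 25 uM in duplicate against radioligand binding in rat forebrain membranes, with active pairs followed up over a concentration range. Detection uses filter-based radiodetection after a 4 h exposure.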
# NCBI gene 24521 = assay: NVS_IC_rKATPCh: NovaScreen (NVS) Ion Channel Assay for rat Potassium Channel, ATP-Sensitive (KATPCh) (AID 2283319)
# In short: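 Primary duplicate screen at 25 uM, then singleton concentration series to 50 uM maximum, in a rat cortex membrane radioligand displacement assay. Binding measured by filtration and scintillation 2 h post-dose; DMSO baseline.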
# [5] = target: human Androgen Receptor (AR), AR (gene 367) (UniProt P10275); assay: NVS_NR_hAR: NovaScreen (NVS) Nuclear Receptor Binding Assay for human Androgen Receptor (AR) (AID 2283332)
# In short: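 Actives from a duplicate 25 uM single-point screen went on to concentration series. Read-out after 20 h was scintillation counting of displaced radioligand in LnCAP extract, with DMSO as baseline.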
# [6] = target: rat Neonicotinoid receptor (NNR), Chrna7 (gene 25302) (UniProt Q05941); assay: NVS_LGIC_rNNR_BungSens: NovaScreen (NVS) Ligand-Gated Ion Channel Assay for rat Neonicotinoid receptor (NNR) (AID 2283315)
# In short: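 Rat cortical membrane preparation incubated 2.5 h with tritiated or iodinated radioligand and test chemical. Bound radioactivity was filtered and counted by scintillation, and displacement was analysed against DMSO.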
# [7] = target: bovine Gamma-Aminobutyric Acid Type A Receptor BDZ, alpha 5 site (GABARa5), GABRA5 (gene 523515) (UniProt Q08E50); assay: NVS_LGIC_bGABARa5: NovaScreen (NVS) Ligand-Gated Ion Channel Assay for bovine Gamma-Aminobutyric Acid Type A Receptor BDZ, alpha 5 site (GABARa5) (AID 2283323)
# In short: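 Tested first in duplicate at a single 25 uM, with hits re-run in concentration series to a 50 uM maximum. Bovine hippocampal membranes; specific radioligand displacement measured by filter scintillation counting 1 hr post-dose.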
# [8] = target: rat Oxytocin Receptor (OXT), Oxtr (gene 25342) (UniProt P70536); assay: NVS_GPCR_rOXT: NovaScreen (NVS) G Protein-Coupled Receptor Assay for rat Oxytocin Receptor (OXT) (AID 2283330)
# Experimental: as §1, with “NVS_GPCR_rOXT” for “NVS_IC_rNaCh_site2”, “uterine” for “forebrain”, “plate.NVS_GPCR_rOXT” for “plate.NVS_IC_rNaCh_site2”, “NVS_GPCR_rOXT,” for “NVS_IC_rNaCh_site2,”, “Using a type of binding reporter, loss-of-signal activity can be used to understand changes in the binding as they relate to the gene Scn1a.” left out, “To generalize the intended target to other relatable targets, this assay endpoint is annotated to the ion channel intended target family, where the subfamily is sodium channel.” left out
# Binding assays used specific radioligands (tritiated, iodinated) with non-radioactive competitive displacement ligands in agonist or antagonist protocols (as indicated) and various reference compounds and inhibitors to titrate specific binding to receptors and transporters. Most enzyme assays (CYPs, kinases, phosphatases, proteases, HDACs) used recombinant protein and specific substrates (fluorescence mostly, some colorimetric and radioactive) and inhibitors, followed by a biochemical separation of substrate and product. […]
# human Peripheral-type Benzodiazepine Receptor (PBR), TSPO (gene 706), sequence (P30536 whole entry, looked up): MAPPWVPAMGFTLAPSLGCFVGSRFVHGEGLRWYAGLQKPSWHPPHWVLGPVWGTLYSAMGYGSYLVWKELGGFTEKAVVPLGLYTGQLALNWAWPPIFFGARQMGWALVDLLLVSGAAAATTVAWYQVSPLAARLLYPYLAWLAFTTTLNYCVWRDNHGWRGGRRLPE
# rat Thyrotropin Releasing Hormone Receptor (TRH), Trhr (gene 25570), sequence (Q01717 whole entry, looked up): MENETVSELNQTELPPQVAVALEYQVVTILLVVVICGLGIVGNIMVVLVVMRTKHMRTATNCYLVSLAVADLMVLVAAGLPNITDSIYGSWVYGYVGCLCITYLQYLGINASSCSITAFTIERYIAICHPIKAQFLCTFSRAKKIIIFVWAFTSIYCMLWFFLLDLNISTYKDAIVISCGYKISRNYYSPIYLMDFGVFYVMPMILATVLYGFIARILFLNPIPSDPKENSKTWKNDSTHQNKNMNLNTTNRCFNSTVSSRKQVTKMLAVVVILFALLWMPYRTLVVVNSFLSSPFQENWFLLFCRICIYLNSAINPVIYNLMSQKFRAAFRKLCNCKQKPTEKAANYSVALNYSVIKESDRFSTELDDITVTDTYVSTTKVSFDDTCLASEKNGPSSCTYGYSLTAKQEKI
# rat Gamma-Aminobutyric Acid Type A Receptor, Non-Selective (GABAR-NonSelective), Gabra1 (gene 29705), sequence (P62813 whole entry, looked up): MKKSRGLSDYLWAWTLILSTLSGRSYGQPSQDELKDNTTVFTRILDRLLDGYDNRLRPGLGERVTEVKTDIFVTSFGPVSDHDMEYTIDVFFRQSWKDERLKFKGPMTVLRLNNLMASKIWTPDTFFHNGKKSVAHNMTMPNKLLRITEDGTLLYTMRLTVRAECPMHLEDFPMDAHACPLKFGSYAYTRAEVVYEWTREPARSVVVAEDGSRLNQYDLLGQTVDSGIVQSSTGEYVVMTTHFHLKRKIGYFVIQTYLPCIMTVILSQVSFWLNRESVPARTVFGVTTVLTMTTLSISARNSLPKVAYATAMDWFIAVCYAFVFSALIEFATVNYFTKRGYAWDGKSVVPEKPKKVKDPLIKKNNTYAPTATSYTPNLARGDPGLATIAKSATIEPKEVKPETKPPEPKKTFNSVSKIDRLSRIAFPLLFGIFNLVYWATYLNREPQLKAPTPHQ
# rat Neonicotinoid receptor (NNR), Chrna7 (gene 25302), sequence (Q05941 whole entry, looked up): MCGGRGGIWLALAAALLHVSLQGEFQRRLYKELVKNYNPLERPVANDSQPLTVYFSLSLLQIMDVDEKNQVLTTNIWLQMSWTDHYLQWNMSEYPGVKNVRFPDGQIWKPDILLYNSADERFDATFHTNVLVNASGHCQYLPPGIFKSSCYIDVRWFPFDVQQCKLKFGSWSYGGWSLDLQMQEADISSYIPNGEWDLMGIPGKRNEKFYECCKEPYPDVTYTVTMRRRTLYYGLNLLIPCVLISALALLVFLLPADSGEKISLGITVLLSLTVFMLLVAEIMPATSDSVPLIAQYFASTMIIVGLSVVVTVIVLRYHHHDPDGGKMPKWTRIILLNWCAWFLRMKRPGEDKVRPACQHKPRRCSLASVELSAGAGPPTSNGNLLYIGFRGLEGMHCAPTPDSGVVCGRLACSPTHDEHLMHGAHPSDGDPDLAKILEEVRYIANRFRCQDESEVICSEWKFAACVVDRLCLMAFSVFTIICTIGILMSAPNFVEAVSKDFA
# rat Oxytocin Receptor (OXT), Oxtr (gene 25342), sequence (P70536 whole entry, looked up): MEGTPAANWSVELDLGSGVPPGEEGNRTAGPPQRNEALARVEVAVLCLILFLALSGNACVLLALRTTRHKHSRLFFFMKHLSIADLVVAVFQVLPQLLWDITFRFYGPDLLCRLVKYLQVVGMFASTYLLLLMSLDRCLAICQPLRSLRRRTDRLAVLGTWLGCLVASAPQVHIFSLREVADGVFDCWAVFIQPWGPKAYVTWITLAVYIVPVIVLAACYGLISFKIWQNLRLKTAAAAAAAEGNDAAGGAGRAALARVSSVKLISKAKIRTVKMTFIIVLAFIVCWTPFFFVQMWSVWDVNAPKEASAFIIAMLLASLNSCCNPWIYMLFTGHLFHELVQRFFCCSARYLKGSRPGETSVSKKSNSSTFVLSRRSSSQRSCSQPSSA
# human Androgen Receptor (AR), AR (gene 367), sequence (P10275 whole entry, looked up): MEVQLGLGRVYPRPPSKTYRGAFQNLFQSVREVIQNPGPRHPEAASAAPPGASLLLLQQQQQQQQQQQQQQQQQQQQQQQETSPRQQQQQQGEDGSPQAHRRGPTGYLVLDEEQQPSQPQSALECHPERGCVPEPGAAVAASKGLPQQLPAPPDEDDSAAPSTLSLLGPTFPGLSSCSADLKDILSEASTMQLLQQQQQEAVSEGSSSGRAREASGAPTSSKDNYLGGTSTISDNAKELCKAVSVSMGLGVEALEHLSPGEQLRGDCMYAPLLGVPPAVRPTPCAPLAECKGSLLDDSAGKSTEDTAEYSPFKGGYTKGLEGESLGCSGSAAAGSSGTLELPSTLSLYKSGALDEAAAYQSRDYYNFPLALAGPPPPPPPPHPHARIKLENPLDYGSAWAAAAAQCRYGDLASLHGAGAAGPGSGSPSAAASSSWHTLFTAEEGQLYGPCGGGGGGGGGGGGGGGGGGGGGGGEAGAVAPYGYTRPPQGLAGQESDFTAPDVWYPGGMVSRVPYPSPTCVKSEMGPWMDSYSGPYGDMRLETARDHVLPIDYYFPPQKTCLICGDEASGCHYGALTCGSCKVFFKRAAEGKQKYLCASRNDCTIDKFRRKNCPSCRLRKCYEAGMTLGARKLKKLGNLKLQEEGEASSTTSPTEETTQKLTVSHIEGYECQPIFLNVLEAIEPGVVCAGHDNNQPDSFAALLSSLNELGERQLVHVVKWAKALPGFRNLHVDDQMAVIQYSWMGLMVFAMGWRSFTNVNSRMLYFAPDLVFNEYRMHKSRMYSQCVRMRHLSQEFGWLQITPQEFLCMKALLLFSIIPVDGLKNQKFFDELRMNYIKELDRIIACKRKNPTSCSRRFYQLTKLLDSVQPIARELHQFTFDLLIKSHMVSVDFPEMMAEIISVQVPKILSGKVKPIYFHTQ
# bovine Gamma-Aminobutyric Acid Type A Receptor BDZ, alpha 5 site (GABARa5), GABRA5 (gene 523515), sequence (Q08E50 whole entry, looked up): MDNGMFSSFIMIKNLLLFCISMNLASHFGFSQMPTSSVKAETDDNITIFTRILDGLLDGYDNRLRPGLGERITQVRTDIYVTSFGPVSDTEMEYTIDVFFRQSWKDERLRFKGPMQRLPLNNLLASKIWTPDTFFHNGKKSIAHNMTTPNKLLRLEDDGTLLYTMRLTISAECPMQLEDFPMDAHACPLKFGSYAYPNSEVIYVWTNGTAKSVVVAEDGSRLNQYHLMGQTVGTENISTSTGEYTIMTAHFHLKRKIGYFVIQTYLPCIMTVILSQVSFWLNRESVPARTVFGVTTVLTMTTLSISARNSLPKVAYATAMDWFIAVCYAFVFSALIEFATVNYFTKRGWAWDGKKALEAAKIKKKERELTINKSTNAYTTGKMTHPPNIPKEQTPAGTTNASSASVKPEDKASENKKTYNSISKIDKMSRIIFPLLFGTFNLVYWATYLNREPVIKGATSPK
smiles,measurement,setting,value
c1cc2c3c(cccc3c1)CC2,AC50,[1],1.7 µM (active)
c1ccc(OP(Oc2ccccc2)Oc2ccccc2)cc1,AC50,[2],17.6 µM (active)
N#Cc1c(-c2ccc(Cl)cc2)[nH]c(C(F)(F)F)c1Br,AC50,[2],0.122 µM (active)
CC(C)(C)c1ccccc1OP(=O)(Oc1ccccc1)Oc1ccccc1,outcome,[3],inactive
same,AC50,[2],1.16 µM (active)
CC(C)(C)c1ccc(O)cc1,outcome,[2],inactive
c1ccc2c(c1)sc1ccccc12,outcome,[4],inactive
CCOS(=O)(=O)OCC,outcome,[1],inactive
CC(C)(C)N(NC(=O)c1ccc(Cl)cc1)C(=O)c1ccccc1,outcome,[4],inactive
CCCCOCCOP(=O)(OCCOCCCC)OCCOCCCC,outcome,[3],inactive
same,AC50,[2],7.98 µM (active) and 6.27 µM (active)
FC(F)(F)c1ccc(Cl)cc1,outcome,[4],inactive
OCC1CO1 (stereo not drawn),outcome,NCBI gene 24521,inactive
CO/N=C(/C(=O)OC)c1ccccc1COc1ccccc1C,AC50,[2],2.76 µM (active)
N#Cc1ccc(O)cc1,AC50,[3],41.3 µM (active)
Oc1ccc(I)cc1,AC50,[3],7.01 µM (active)
same,outcome,[2],inactive
CCC(C)(C)c1ccc(O)cc1,AC50,[3],41.5 µM (active)
same,outcome,[2],inactive
O=S1(=O)OCC2C(CO1)C1(Cl)C(Cl)=C(Cl)C2(Cl)C1(Cl)Cl (stereo not drawn),outcome,[4],inactive
O=P(OCC(Br)CBr)(OCC(Br)CBr)OCC(Br)CBr (stereo not drawn),AC50,[2],1.25 µM (active) and 139 nM (active)
same,AC50,[5],6.63 µM (active)
CCOP(=S)(NC(C)C)Oc1ccccc1C(=O)OC(C)C (stereo not drawn),AC50,[2],9.3 µM (active)
Cc1ccc2c(c1N)C(=O)c1ccccc1C2=O,AC50,[2],13.9 µM (active)
CSC(C)(C)C=NO,outcome,[6],inactive
same,outcome,[3],inactive
same,outcome,[7],inactive
same,outcome,[8],inactive
